PG9 binder: small molecules binding HIV-1 gp120 antibody PG9. TR-FRET gp120-PG9 antibody binding. inhibition, % at 6.7 µM. 360,000 compounds, 0.43% hits; in the data active means inhibition above about 8.5%
ABCB6 inh 2: inhibitors of human ABC transporter ABCB6; Q9NP58; K562-ABCB6 porphyrin accumulation, flow cytometry, 1 h; stronger effect = lower value; fluorescence ratio to DMSO, % at 10 µM; 360,000 compounds, 0.19% hits; AID 602162;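 active means fluorescence ratio to DMSO below 75%, the collection mean minus 3 SD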;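 further: signal is porphyrin accumulated inside mitochondria; 100% equals median channel fluorescence of DMSO control wells; lower ratio means ABCB6 inhibition with less porphyrin fluorescence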
Granule exo inh: blocks lytic granule exocytosis. TALL-104 LAMP-1 surface exposure, flow cytometry; cells stimulated with thapsigargin and PMA. inhibition, % at 10 µM. 360,000 compounds, 0.66% hits;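 active means inhibition above about 55%, limit read from the data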
rCAG binder: binds r(CAG) RNA repeats. inhibition, % at 3 µM. r(CAG) RNA repeat, TO-PRO-1 dye displacement fluorescence. 370,000 compounds, 1.3% hits;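 active means inhibition above the plate cutoff, the mean of all test compounds on that plate plus 3 SD, cut at about 35% in these data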;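 further: 0% = DMSO alone and 100% = 100 µM mitoxantrone as full dye displacement; higher means more dye released from RNA so lower well fluorescence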
rCAG binder conf: r(CAG) RNA repeat binding, confirmation; TO-PRO-1 dye displacement fluorescence; inhibition, % at 3 µM; shares compounds with rCAG binder; AID 652065; 4,300 compounds, 70% hits;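 active means inhibition above a per-plate cutoff, the mean inhibition of sample wells plus 3 SD, cut at about 35% in these data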;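 further: loss of TO-PRO-1 fluorescence as compound displaces dye from 1x1 AA loop RNA; 0% = DMSO only wells and 100% = 100 µM mitoxantrone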
dCAG dye counter: counter-screen for rCAG RNA binders: DNA CAG dye complex inhibitors | inhibition, % at 3 µM | AID 652068 | d(CAG) DNA oligo TO-PRO-1 dye displacement, fluorescence | 4,300 compounds, 94% hits | shares compounds with rCAG binder;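 active means inhibition above its plate's cutoff, the mean test-well inhibition plus 3 SD, cut at about 4.8% in these data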;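 further: 0% = DNA dye mix with DMSO and 100% = 100 µM mitoxantrone; hits displace the dye from DNA and so lower well fluorescence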
* marks the source's active call; other numbers are inactive results; x = no result shown. Only some compounds are listed: those with a hit (about 2.5% of all), similar ones and a draw of the others.

SMILES	PG9 binder	ABCB6 inh 2	Granule exo inh	rCAG binder	rCAG binder conf	dCAG dye counter
CCCCn1c(N)c(N(CC)C(=O)c2cc3c(s2)CCCCC3)c(=O)[nH]c1=O	0	93	-3	0	x	x
O=C(Nc1sc2c(c1C(=O)O)CCCCC2)c1cccs1	0	101	0	36*	19	4.7*
Cc1cccc(C)c1-n1cccc1/C=C1/C(=N)N2C(=NC1=O)SN=C2S(C)(=O)=O	-4	106	16	88*	85*	59*
Cc1cc(NS(=O)(=O)c2ccc(NC(=O)/C=C/c3ccc(Br)cc3)cc2)no1	-1	103	1	68*	62*	29*
N#Cc1sc2nccc(Nc3ccccc3)c2c1N	-4	98	-3	38*	2	0
Cc1c(Nc2nc3ccccc3nc2NS(=O)(=O)c2cccc(Cl)c2)c(=O)n(-c2ccccc2)n1C	1	100	-3	52*	48*	15*
CC(/C=C1\SC(=S)N(NS(=O)(=O)c2ccccc2)C1=O)=C\c1ccccc1	-2	98	2	74*	87*	54*
O=C(c1cc(-c2ccccc2)n[nH]1)N1CCc2c([nH]c3ccccc23)C1c1ccccn1 (stereo unspecified)	-2	105	-1	5	x	x
CCOC(=O)c1c(-c2ccc(F)cc2)csc1NC(=O)C1CC=CCC1C(=O)O (stereo unspecified)	1	102	-2	34	x	x
O=C(Nc1ccccc1C(=O)NCc1cccnc1)c1ccccc1F	-1	100	-2	-4	x	x
Cc1cc(-c2nc3cccnc3s2)ccc1NS(=O)(=O)c1cccs1	0	113	-1	50*	37*	11*
CC1=NN(c2ccc(C)cc2)C(=O)/C1=C/c1ccc(-c2cc([N+](=O)[O-])ccc2O)o1	-3	96	31	56*	64*	34*
Cc1ccc(-n2c3c(cc(C(=O)NC4CCSC4=O)c2=O)C(=O)CC(C)(C)C3)cc1 (stereo unspecified)	-1	102	4	-6	x	x
NC(COCc1ccccc1)c1csc(NC(=O)Nc2cccc(Cl)c2)n1 (stereo unspecified)	-1	98	5	48*	24	5.5*
COC(=O)C1=C(C)N(C)C(=NCc2ccc(OC)cc2)NC1c1cccc(C(F)(F)F)c1 (stereo unspecified)	-2	x	x	9	x	x
O=C(Nc1ccc(C(F)(F)F)cc1)OC1CC2CC1[C@H]1CCCCN1[C@H]2Cc1ccccc1 (stereo partly specified)	x	x	x	7	x	x
CCC(CC)=NNc1cccc([N+](=O)[O-])c1	-1	90	-8	6	x	x
Cc1cc(-c2ccc(C(C)C)c(S(=O)(=O)N3CCC(C)CC3)c2)on1	-1	102	7	1	x	x
O=C(NCCc1ccccc1)c1ccc2c(=O)[nH]c3c(C(=O)NCC4CCCO4)sc(=S)n3c2c1 (stereo unspecified)	-4	98	-2	91*	93*	71*
Cc1c(C(=O)O)oc2ccc(S(=O)(=O)N(CC(C)C)CC(C)C)cc12	-1	108	6	46*	25	3
CCCOP(=O)(c1ccc(N(C)C)cc1)C(O)c1ccc(Br)cc1 (stereo unspecified)	0	94	38	-10	x	x
On1onc2c3cc(-c4ccccc4)nc3ccc21	-1	105	3	41*	12	5.0*
COc1ccc(-n2c(SCC(=O)N/N=C/c3ccccc3OCC(=O)O)nc3ccccc3c2=O)cc1	1	100	1	43*	47*	13*
CCCOc1ccc(C2C3=C(Nc4nc(N)[nH]c(=O)c42)c2ccccc2C3=O)cc1 (stereo unspecified)	0	100	0	71*	57*	37*
CC(=O)c1nnn(-c2c(F)cccc2F)c1C	-1	93	-1	-1	x	x
SMILES	PG9 binder	ABCB6 inh 2	Granule exo inh	rCAG binder	rCAG binder conf	dCAG dye counter
O=C1OC2(c3ccccc31)c1ccccc1-c1ccccc12	1	98	-10	5	x	x
O=c1ccc(-c2ccc(S(=O)(=O)N3CCN(c4cccc(Cl)c4)CC3)o2)n[nH]1	3	100	-6	4	x	x
NC(Cc1ccc(C(F)(F)F)cc1)c1csc(NC(=O)Nc2ccccc2)n1 (stereo unspecified)	1	101	0	35*	16	7.5*
Cc1nc(N2CCC(C)CC2)c2c(C)c(C(=O)Nc3cccc(C(F)(F)F)c3)sc2n1	0	97	-4	1	x	x
COc1ccc(C(=O)Nc2ccc(S(=O)(=O)Nc3onc(C)c3C)cc2)c(OC)c1	0	99	-6	41*	20	4
CCN(C(=O)CSc1nc2cc(C(=O)O)ccc2c(=O)n1Cc1ccccc1)c1ccccc1	-1	97	-6	38*	53*	16*
CC(/C=C1\SC(=S)N(NC(=O)c2ccccc2C)C1=O)=C\c1ccccc1	0	101	0	17	x	x
COc1ccc(Nc2ccccc2C(=O)O)cc1	-1	103	0	-2	x	x
Cc1ccc2c(c1)c1c3n2CCCNC3CCC1 (stereo unspecified)	-1	109	0	3	x	x
COc1cc(/C=C2\C(=N)N3N=C(S(C)(=O)=O)SC3=NC2=O)ccc1OCCOc1ccccc1C	1	101	-7	40*	91*	76*
COc1ccc(CCNC(=O)c2ccccc2NS(=O)(=O)c2c(F)cccc2F)cc1	2	98	11	48*	33	9.9*
CCn1cc(CN2CCC(n3nccc3NC(=O)Cc3ccccc3)CC2)c(C)n1	-2	94	-6	-4	x	x
COc1cc(CNCc2ccccc2)cc(Cl)c1OC	0	98	-6	-4	x	x
COc1ccc(/C=C/C(=O)NC(=S)NNC(=O)c2c(-c3ccccc3)noc2C)cc1	-1	97	-2	12	x	x
Cc1csc(NC(=O)c2cc(-c3ccco3)nc3ccccc23)n1	-2	107	0	44*	46*	20*
CCCc1nc2nc(C)c(NS(=O)(=O)c3ccc(C4CCCCC4)cc3)c(=O)n2[nH]1	0	95	-1	59*	62*	16*
O=C(/C=C/c1ccc(F)cc1)N1CC[C@@]2(O)CCCC[C@H]2C1	-3	130	-8	-6	x	x
Cc1cccc(S(=O)(=O)NC(=O)C2(C)CCN2C(=O)Cc2ccc(-c3ccccc3)cc2)c1 (stereo unspecified)	-1	96	-5	53*	49*	15*
Cc1ccc(OCc2nnc(SCC(=O)Nc3ccc(S(=O)(=O)Nc4cc(C)nc(C)n4)cc3)n2Cc2ccco2)cc1	x	x	x	38*	47*	13*
Cc1ccc(CNC(=O)C(OC(=O)c2ccco2)C(C)C)cc1 (stereo unspecified)	0	101	-2	-6	x	x
S=c1[nH]nc(-c2n[nH]c3c2CCC3)n1N=Cc1c[nH]c2ccccc12	x	x	x	13	x	x

High-throughput results as filed in PubChem.
